The target of assay [1] is Calcium and integrin-binding protein 1 (Homo sapiens) (UniProt Q99828). The assay is described as follows: Primary qHTS for Identification of Calcium Integrin Binding Protein 1 (CIB1) Competitor (AID 1508620).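 Further: GST tagged CIB1 binding a fluorescein labelled alphaIIb integrin peptide tracer; top concentration of the series differs between compounds; on the % scale 0 is the no-effect control and ±100 the full control effect.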 In outline: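 CIB1-GST (1 uM final) and compound incubated 15 min at room temperature before adding FITC-alphaIIb peptide tracer (100 nM final). Competition for binding read by fluorescence polarization (ex 480, em 540) after another 15 min at room temperature.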
A general note: In qHTS, concentration-response curves come from the screen itself.

Assay [2] can be described thus: Primary qHTS for inhibitors of nuclear receptor binding SET domain protein 2 (NSD2) in an isogenic RCH-ACV NSD2 p.E1099K mutant (9B) (AID 1645876). Further: nearly all actives have a fitted effect of over 70% in size. Further: potency means the concentration at half of the fitted maximal effect.
Assay [3] can be described thus: Primary qHTS for inhibitors of nuclear receptor binding SET domain protein 2 (NSD2) in an RCH-ACV wild type WT cells (2C) (AID 1645877). Further: nearly all actives have a fitted effect of over 70% in size. Further: potency means the concentration at half of the fitted maximal effect.
Assay [4] has as its target Cytochrome P450 2D6 (Homo sapiens) (UniProt P10635). As to the kind of experiment: Cytochrome P450 family 2 subfamily D member 6 (CYP2D6) small molecule antagonists: luciferase biochemical (cell-free) qHTS assay (AID 1645840; active means well fitted curve in the direction sought with a large enough effect in the repeat runs; an effect the other way counts as inactive or inconclusive; further: nearly all actives have a fitted effect of over 55% in size; further: potency means the concentration at half of the fitted maximal effect; on activity change, negative = inhibition: series mostly up to about 57 µM; on the % scale 0 is the no-effect control and ±100 the full control effect). In outline: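 P450-Glo luminescent screen: recombinant CYP2D6 enzyme–proluciferin substrate mix preincubated with compound 10 min at room temperature, then NADPH regeneration added for 1 h at room temperature. Detection reagent added for 20 min; luciferin light read as relative luminescence units.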

Assay [5] can be described thus: Primary qHTS for small molecule stabilizers of the endoplasmic reticulum resident proteome: Secreted ER Calcium Modulated Protein (SERCaMP) assay (AID 1508630). Further: on the % scale 0 is the no-effect control and ±100 the full control effect. In outline:
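GLuc-SERCaMP-expressing SH-SY5Y cells, pretreated 16 h with compound, are challenged with thapsigargin to empty ER calcium stores; after 4 h, coelenterazine is added directly to the medium and luminescence is imaged.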

Assay [6] can be described thus: Counterscreen qHTS for small molecule stabilizers of the endoplasmic reticulum resident proteome: GLuc-NoTag assay (AID 1508627).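 Further: SH-SY5Y cells given compound then 100 nM thapsigargin to empty ER calcium; series mostly up to about 76 µM; 0% = thapsigargin alone and -100% = DMSO vehicle control.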 In outline:
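Luminescence of Gaussia luciferase secreted into the medium (coelenterazine, 0.07x final, unlysed cells) was the read-out. Human SH-SY5Y neuroblastoma cells constitutively secreting untagged GLuc received compound for 19 h, then 100 nM thapsigargin for 4 h.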
(In general: A counterscreen serves to expose hits that act by an unwanted route or on another target.)

A short description of assay [7]: Confirmatory qHTS for small molecule stabilizers of the endoplasmic reticulum resident proteome: Secreted ER Calcium Modulated Protein (SERCaMP) assay (AID 1508628). Further: series mostly up to about 76 µM; on the % scale 0 is the no-effect control and ±100 the full control effect; nearly all actives have a fitted effect of over 40% in size. In outline:
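SH-SY5Y cells stably expressing GLuc-SERCaMP, treated 16 h with compound (primary 1.53, 7.67, 38.3 uM; confirmation 11 concentrations, up to 76.6 uM), then 100 nM thapsigargin for 4 h. Secreted Gaussia luciferase in medium read by coelenterazine luminescence.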

The nature of assay [8]: Cell Viability qHTS for small molecule stabilizers of the endoplasmic reticulum resident proteome (AID 1508629).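 Further: human SH-SY5Y neuroblastoma cells carrying the GLuc-SERCaMP reporter; compound exposure about 46 h in total before the viability read; on the % scale 0 is the no-effect control and ±100 the full control effect.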 The settings on record: cell viability counter-screen, 100 nM thapsigargin for final 4 h.
In assay [9] the target is Rap guanine nucleotide exchange factor 3 (Homo sapiens) (UniProt O95398). The assay is described as follows: Confirmatory qHTS for agonist of cAMP-regulated guanine nucleotide exchange factor 3 (EPAC1) (AID 1645881).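 Further: EPAC1 catalysed release of BODIPY-GDP from Rap1B seen as fluorescence loss; 100% = effect of cAMP agonist control; nearly all actives have a fitted effect of over 75% in size.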
Assay [10] deals with Cytochrome P450 2C9 (Homo sapiens) (UniProt P11712). The assay is described as follows: Cytochrome P450 family 2 subfamily C member 9 (CYP2C9) small molecule antagonists: luciferase biochemical (cell-free) qHTS assay (AID 1645842; active means well fitted curve in the direction sought with a large enough effect in the repeat runs; an effect the other way counts as inactive or inconclusive; further: nearly all actives have a fitted effect of over 55% in size; further: potency means the concentration at half of the fitted maximal effect). In outline: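 Luminescence, after 20 min with luciferin detection reagent, reflected CYP2C9 turnover during a 1 h NADPH-driven reaction at 37C. Enzyme-substrate mix contained 0.4% bovine serum albumin and was preincubated with compound 10 min at room temperature.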

Several values for one entry are separate records, joined by “and”; a condition that tells them apart may be missing. Equal entries are not always repeated. Records with an inconclusive call do not appear. Some structures have more than one record in an assay (separate samples or runs), and their calls can disagree. Activity calls are given as the source filed them. Unless noted, the call rests on the fitted dose curve; in most records, active means well fitted curve in the direction sought with a large enough effect; inconclusive means small, poorly fitted or top-dose-only effect, or another doubt; inactive means no such curve, though single readings can be large; an effect the other way counts as inactive or inconclusive.

Calcium and integrin-binding protein 1 (Homo sapiens), sequence (Q99828 whole entry, looked up): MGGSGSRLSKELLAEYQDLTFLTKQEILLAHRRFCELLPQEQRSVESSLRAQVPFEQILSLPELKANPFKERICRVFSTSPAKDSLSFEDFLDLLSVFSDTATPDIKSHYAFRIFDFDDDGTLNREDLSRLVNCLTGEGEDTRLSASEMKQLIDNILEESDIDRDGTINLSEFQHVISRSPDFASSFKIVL
Cytochrome P450 2D6 (Homo sapiens), sequence (P10635 whole entry, looked up): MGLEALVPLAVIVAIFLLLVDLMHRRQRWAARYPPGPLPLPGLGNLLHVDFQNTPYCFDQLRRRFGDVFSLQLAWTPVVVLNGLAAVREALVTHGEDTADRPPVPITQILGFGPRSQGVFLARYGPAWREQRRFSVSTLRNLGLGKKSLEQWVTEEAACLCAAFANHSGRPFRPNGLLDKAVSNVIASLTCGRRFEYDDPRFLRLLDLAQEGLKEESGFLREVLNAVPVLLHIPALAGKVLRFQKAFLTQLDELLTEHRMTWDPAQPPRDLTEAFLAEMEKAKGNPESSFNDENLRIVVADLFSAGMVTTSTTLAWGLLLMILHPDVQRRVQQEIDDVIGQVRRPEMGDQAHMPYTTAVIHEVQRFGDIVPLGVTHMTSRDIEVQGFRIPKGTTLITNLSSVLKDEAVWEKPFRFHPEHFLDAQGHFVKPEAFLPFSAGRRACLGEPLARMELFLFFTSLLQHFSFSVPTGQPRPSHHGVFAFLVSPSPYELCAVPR
Cytochrome P450 2C9 (Homo sapiens), sequence (P11712 whole entry, looked up): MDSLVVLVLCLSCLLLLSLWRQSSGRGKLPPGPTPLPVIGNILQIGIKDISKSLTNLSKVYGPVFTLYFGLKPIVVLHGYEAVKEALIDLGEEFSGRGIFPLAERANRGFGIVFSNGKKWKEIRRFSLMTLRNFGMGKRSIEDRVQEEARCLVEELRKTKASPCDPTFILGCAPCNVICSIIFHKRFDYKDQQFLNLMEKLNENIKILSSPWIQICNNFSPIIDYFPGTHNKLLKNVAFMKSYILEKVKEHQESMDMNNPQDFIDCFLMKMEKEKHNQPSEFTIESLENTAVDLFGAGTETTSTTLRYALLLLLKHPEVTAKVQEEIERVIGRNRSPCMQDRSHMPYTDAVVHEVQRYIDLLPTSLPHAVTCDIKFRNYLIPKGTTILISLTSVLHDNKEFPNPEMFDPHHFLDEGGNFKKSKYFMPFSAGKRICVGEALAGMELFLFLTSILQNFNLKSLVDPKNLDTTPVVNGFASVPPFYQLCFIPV
Rap guanine nucleotide exchange factor 3 (Homo sapiens), sequence (O95398 whole entry, looked up): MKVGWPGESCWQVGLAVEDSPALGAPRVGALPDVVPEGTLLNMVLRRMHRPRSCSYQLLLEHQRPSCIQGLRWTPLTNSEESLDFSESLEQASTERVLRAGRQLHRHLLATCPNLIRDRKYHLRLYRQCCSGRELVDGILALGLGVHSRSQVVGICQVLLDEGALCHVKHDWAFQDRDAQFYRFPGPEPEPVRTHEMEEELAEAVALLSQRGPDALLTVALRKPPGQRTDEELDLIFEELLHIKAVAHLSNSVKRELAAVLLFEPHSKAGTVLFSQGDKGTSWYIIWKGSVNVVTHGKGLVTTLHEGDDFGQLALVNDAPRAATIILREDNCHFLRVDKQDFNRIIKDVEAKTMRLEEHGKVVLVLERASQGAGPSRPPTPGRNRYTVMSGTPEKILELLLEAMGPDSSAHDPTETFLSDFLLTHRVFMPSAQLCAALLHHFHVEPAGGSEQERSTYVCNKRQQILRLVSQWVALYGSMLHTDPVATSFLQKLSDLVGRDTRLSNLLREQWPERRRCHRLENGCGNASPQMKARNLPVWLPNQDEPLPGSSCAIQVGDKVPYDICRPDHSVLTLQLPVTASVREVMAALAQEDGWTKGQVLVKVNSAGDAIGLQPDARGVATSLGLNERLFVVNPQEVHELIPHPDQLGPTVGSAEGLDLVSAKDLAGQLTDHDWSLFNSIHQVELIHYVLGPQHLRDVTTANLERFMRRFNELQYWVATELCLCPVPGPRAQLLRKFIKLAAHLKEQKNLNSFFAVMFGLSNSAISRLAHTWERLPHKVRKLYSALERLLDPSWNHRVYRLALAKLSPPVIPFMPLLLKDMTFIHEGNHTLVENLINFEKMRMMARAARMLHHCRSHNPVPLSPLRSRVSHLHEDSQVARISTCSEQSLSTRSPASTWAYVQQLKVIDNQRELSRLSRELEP

In the case of `COc1ccc(Cn2ccc3ccc(C(=O)NO)cc32)cc1`, in assay [1], the Potency entry was “inactive”. The Potency in [2] was 9.16 µM (active) and 13.2 µM (active); in assay [3], 16.3 µM (active) and 8.33 µM (active).

`CC1(COc2ccc3c(c2)ncn3-c2ccc3cccc(N4CCC(N)CC4)c3n2)COC1`: in assay [1], the Potency result was “inactive”. The Potency is 15.1 µM (active) in assay [4]; 1.83 µM (active) and 1.32 µM (active) in assay [2]; 2.05 µM (active) and 1.86 µM (active) in [3].

Turning to `CC=C(C(=CC)c1ccc(O)cc1)c1ccc(O)cc1`, the Potency entry in assay [5] was “inactive”.

In the case of `CCCCC(C)(C)[C@H](O)C=C[C@H]1[C@H](O)CC(=O)[C@H]1CC=CCCCC(=O)O`, the Potency result in assay [1], in assay [2] and in [3] was “inactive” throughout.

Take `COc1cc2c(cc1Cc1cccc(Cl)c1F)c(=O)c(C(=O)O)cn2[C@H](CO)C(C)C`: the Potency result in assay [1] was “inactive”. The Potency in assay [2] is 7.42 µM (active); in [3] it was 5.25 µM (active).

Take `N#Cc1c(N(CC(=O)O)CC(=O)O)sc(C(=O)O)c1CC(=O)O`: the Potency result in [1], in [2] and in assay [3] was “inactive” in each case.

On to `CN1CCc2c(n(Cc3ccc(C(=O)NO)cc3)c3ccccc23)C1`, for which the Potency result in assay [1] is “inactive”. In addition, the Potency is 6.74 µM (active) in [4]; 18.3 µM (active) and 16.6 µM (active) in [2]; 14.5 µM (active) and 18.6 µM (active) in assay [3].

As to `O=C(O)C1=NC(C(=O)O)CC(C=CN2c3cc(O)c(OC4OC(CO)C(O)C(O)C4O)cc3CC2C(=O)O)=C1` (stereo not drawn), in [5], the Potency result is “inactive”.

Regarding `NC(=O)c1ncn([C@@H]2O[C@H](CO)[C@@H](O)[C@@H]2O)n1`, the Potency result in assay [5] is “inactive”.

As for `CC(C)=CCCC(C)=CCCC(C)=CCCC(C)=CCCC(C)=CCCC(C)=CCCC(C)=CCCC(C)=CCCC(C)=CCO`, the Potency result in [6] and in assay [7] was “inactive” in each case. Besides, the max response in [8] was 2.98% (inactive).

For `CN1CC(=O)NC1=NC(=O)Nc1cccc(Cl)c1`, the Potency result in assay [1], in assay [2] and in assay [3] was “inactive” each time.

`COC1CCC(C(=O)c2ccc3nc4c(cc3c2)CCCO4)CC1` (stereo not drawn): the Potency result in [1] and in [2] was “inactive” in each case.

Take `COc1cc([C@H]2Oc3cc([C@H]4Oc5cc(O)cc(O)c5C(=O)[C@H]4O)ccc3O[C@H]2CO)ccc1O`: the Potency result in assay [5] is “inactive”.

Take `C[C@H]1[C@H](O)O[C@@H]2O[C@@]3(C)CC[C@@H]4[C@H](C)CC[C@@H]1[C@@]24OO3`: the Potency entry in [5] was “inactive”.

Regarding `CCCCCCCCCCCCCC(=O)N[C@H](CO)[C@H](O)c1ccc([N+](=O)[O-])cc1`, the Potency entry in [1] and in [3] was “inactive” throughout.

Take `CCOC(=O)[C@@H](N)CCC(=O)N[C@@H](CSCc1ccccc1)C(=O)N[C@@H](C(=O)OCC)c1ccccc1`: the Potency result in assay [1] was “inactive”. Besides, the Potency in assay [2] is 20.9 µM (active); in assay [3], 16.6 µM (active).

Regarding `CC(=O)NCCC(=O)N[C@@H](CCC(N)=O)C(=O)N[C@@H](CO)C(=O)N[C@@H](CCC(N)=O)C(=O)N[C@@H](CCC(N)=O)C(=O)N[C@H](C(=O)N[C@@H](Cc1ccccc1)C(=O)N[C@]1(C)CCCCCCC=CCCC[C@@](C)(C(=O)N[C@@H](CCC(N)=O)C(=O)N[C@@H](CC(N)=O)C(N)=O)NC(=O)[C@H](CC(C)C)NC(=O)[C@H](CC(C)C)NC(=O)[C@@H](CCCNC(=N)N)NC(=O)[C@H](Cc2c[nH]c3ccccc23)NC(=O)[C@H](CC(C)C)NC(=O)[C@H](CC(N)=O)NC1=O)[C@H](C)O`, the Potency entry in assay [1], in assay [2] and in [3] was “inactive” in each case.

In the case of `CN1C(=O)C[C@H](C(=O)N[C@@H](Cc2cnc[nH]2)C(=O)N2CCC[C@@H]2C(N)=O)NC1=O`, the Potency entry in assay [5] was “inactive”.

In the case of `Cc1cccc(-c2[nH]c(C(C)(C)C)nc2-c2ccc3c(c2)OCO3)n1`, the Potency result in assay [1] was “inactive”. Besides, the Potency in assay [2] was 4.61 µM (active) and 4.17 µM (active); in assay [3] it was 4.11 µM (active) and 4.17 µM (active).

Regarding `C#CCN(C)CC1=Cc2ccccc2Oc2ccccc21`, the Potency entry in [1], in [2] and in assay [3] was “inactive” each time.

On to `O=C(O)CCNc1cc(N2CCc3ccccc3CC2)nc(-c2ccccn2)n1`, for which the Potency result in assay [1], in assay [2] and in assay [3] was “inactive” in each case. Further, the activity change, negative = inhibition in assay [4] is 10.8% [at 11.5 µM] (inactive).

On to `CNC1[C@H](O)C(O[C@@H]2C(O)C(O[C@H]3O[C@H]([C@@H](C)NC)CC[C@H]3N)[C@@H](N)C[C@H]2N)OC[C@]1(C)O` (stereo partly drawn), for which the Potency result in assay [5] is “inactive”.

Consider `O=C1C(c2c(O)[nH]c3ccccc23)=Nc2ccccc21`, for which the Potency in assay [2] is 8.93 µM (active) and inactive; in [3], 2.24 µM (active) and inactive.

As to `Oc1cc(O)cc(C=Cc2ccc(O)c(O)c2)c1`, the Potency result in assay [5] is “inactive”.

On to `COc1ccc(-c2ccc3ncc4c(c3c2)n(-c2ccc(N3CCNCC3)c(C(F)(F)F)c2)c(=O)n4C)cn1`, for which the Potency result in [5] and in [4] was “inactive” throughout. The Potency was 5.2 nM (active) and 14.6 nM (active) and 13.2 nM (active) in [2]; 7.3 nM (active) and 14.6 nM (active) and 18.6 nM (active) in assay [3].

For `C[C@@H](O[C@H]1OCCN(Cc2n[nH]c(=O)[nH]2)[C@@H]1c1ccc(F)cc1)c1cc(C(F)(F)F)cc(C(F)(F)F)c1`, the Potency result in assay [5] and in [9] was “inactive” in each case.

With `CC1(C)CC(=O)c2c(C(F)(F)F)nn(-c3ccc(C(N)=O)c(NC4CCC(O)CC4)c3)c2C1` (stereo not drawn), the Potency in assay [10] was 6.01 µM (active); in [2], 57.8 nM (active) and 83.3 nM (active); in assay [3], 57.8 nM (active) and 83.3 nM (active).

Regarding `CC[C@H](C)n1cc(C)c2c(C(=O)NCc3c(C)cc(C)[nH]c3=O)cc(-c3ccc(N4CCNCC4)nc3)cc21`, in [5], the Potency result is “inactive”. The Potency in assay [2] was 18.6 µM (active); in assay [3], 16.6 µM (active).

For the compound `Cc1nn(Cc2ccccc2Cl)c(C)c1CN(C)CC(O)COc1ccc(Cl)cc1` (stereo not drawn), the Potency entry in [5] and in [10] was “inactive” each time. In addition, the Potency in [4] was 0.536 µM (active); in [2], 18.6 µM (active); in assay [3], 14.8 µM (active).
